Source: PubChem BioAssay (NCI)
The panel holds about 83,000 compounds, 20% with a hit somewhere; the sample as a whole holds those more often.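 Step 1: grow cells in 96-well plates. Step 2: add test compound at a single concentration. Step 3: incubate 48 h. Step 4: record percent growth.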 Activity calls are given as the source filed them. How the source made its calls: active means growth percent below 10; inactive means the rest.

Assays:
Assay in all cases: NCI-60 one-dose screen, 48 h (100 = growth as untreated, 0 = no growth, -100 = all killed)
Conditions in all cases: 10 µM unless noted
[1] = system: NCI-H226 lung
[2] = system: NCI-H322M lung
[3] = system: HOP-62 NSCLC
[4] = system: NCI-H460 lung
[5] = system: NCI-H522 lung
[6] = system: A549/ATCC NSCLC
[7] = system: 786-0 renal
[8] = system: DU-145 prostate
[9] = system: K-562 leukemia
[10] = system: MALME-3M melanoma
[11] = system: MDA-MB-231 breast
[12] = system: RXF 393 renal
[13] = system: SF-268 CNS
[14] = system: SF-295 CNS
[15] = system: SF-539 CNS
[16] = system: UACC-257 melanoma
[17] = system: M14 melanoma
[18] = system: COLO 205 colon

Measured: growth

CCOC(=O)C1C(=O)C=C(c2cc(OC)c(OC)c(OC)c2)CC1c1sc(N(C)Cc2ccccc2)nc1Cl (stereo not given)
inactive: [1] 74.1% | [2] 83.2% | [3] 78.3% | [4] 86.3% | [5] 67% | [6] 71.6% | [7] 85.9% | [8] 106% | [9] 66.4% | [10] 104% | [11] 82.9% | [12] 81.5% | [13] 73.6% | [14] 89.3% | [15] 95.6% | [16] 90.4% | [17] 92%

CCC(=O)NC1=C(Cl)C(=O)C(NC(=O)CC)=C(Cl)C1=O
inactive: [1] 113% | [2] 107% | [3] 111% | [4] 108% | [6] 103% | [7] 105% | [8] 44.3% | [11] 91.6% | [12] 39.9% | [13] 118% | [14] 137% | [15] 117% | [16] 107% | [17] 93.7%
active: [5] -82.7% | [18] -91.4% | [9] -24.3% | [10] -63.4%

O=C1SCN(Cc2ccccc2)CN1Cc1ccccc1
inactive: [1] 96.2% | [2] 95.3% | [3] 102% | [4] 107% | [5] 26.3% | [6] 99.1% | [7] 114% | [18] 116% | [8] 95.4% | [9] 46.3% | [10] 101% | [11] 86.9% | [12] 108% | [13] 96.2% | [14] 110% | [15] 104% | [16] 70.9% | [17] 99.1%

C=C1C(=O)O[C@H]2[C@H]1CC/C(COC(=O)N[C@@H](Cc1c[nH]c3ccccc13)C(=O)OC)=C\CC[C@@]1(C)O[C@@H]21
active: [7] -48.6% | [18] -69.2% | [9] -1.67% | [10] -38.4% | [12] -55.4% | [17] -45.3%
inactive: [1] 58.4% | [2] 80.5% | [3] 68.8% | [4] 40.5% | [6] 47.2% | [8] 20.5% | [11] 25.2% | [13] 46.7% | [14] 72.3% | [15] 25.3% | [16] 11.5%

CCc1onc(-c2ccc(OC)cc2)c1-c1ccccc1OCCN(CC)CC
inactive: [1] 93.5% | [2] 76.6% | [3] 90.4% | [4] 98.7% | [5] 88.5% | [6] 101% | [7] 75.9% | [18] 67% | [8] 96.7% | [9] 70.7% | [10] 97.7% | [11] 93.3% | [12] 82.2% | [13] 85.8% | [14] 79.5% | [15] 90.2% | [16] 111% | [17] 76.3%

Clc1ccc(-c2cnc3c(-c4ccnc(N5CCNCC5)c4)cnn3c2)cc1
active: [3] -37.8% | [4] -39.8% | [5] -53.8% | [7] -70% | [18] -57.7% | [9] -13.5% | [10] -37.5% | [11] -23.3% | [12] -32.6% | [13] -16.2% | [15] -82.4% | [16] -60% | [17] -78.8%
inactive: [1] 115% | [2] 23.2% | [6] 16.7% | [8] 27.6% | [14] 34.9%

CCN1C(=O)N(CC)C2C1NN=c1s/c(=C\c3ccco3)c(=O)n12 (stereo not given)
inactive: [1] 60% | [2] 42.5% | [3] 28.2% | [6] 25% | [7] 25% | [9] 11.5% | [10] 55.8% | [11] 43% | [13] 44% | [16] 63%
active: [5] -9.98% | [18] -19.8% | [8] 3.04% | [12] -2.28% | [14] 8.2% | [15] -1.22% | [17] 5.24%

COc1ccc(-c2nc(SCCC(C)C)nc(Nc3ccc(C(=O)O)cc3)c2C#N)cc1
active: [10] -52%
inactive: [1] 91.4% | [2] 88.1% | [3] 95.7% | [4] 89.5% | [5] 69.2% | [6] 67.2% | [7] 97% | [18] 104% | [8] 93.2% | [9] 67.8% | [11] 98% | [12] 90.1% | [13] 89.4% | [14] 80.5% | [15] 91.3% | [16] 95.2% | [17] 102%

O=[N+]([O-])c1ccc(SSc2ccc([N+](=O)[O-])cc2Cl)c(Cl)c1
inactive: [1] 87.5% | [2] 98.2% | [3] 112% | [4] 92.2% | [5] 85.1% | [6] 96.3% | [7] 102% | [18] 127% | [8] 99.5% | [9] 77.8% | [10] 90.8% | [11] 78.2% | [12] 120% | [13] 103% | [14] 97.2% | [15] 119% | [16] 118% | [17] 103%

CC(C)(C)c1ccc(OC(=O)Nc2ccccc2)cc1
inactive: [1] 106% | [2] 94.4% | [3] 111% | [4] 111% | [5] 100% | [6] 99.3% | [7] 83.8% | [18] 119% | [8] 107% | [9] 88% | [10] 96.6% | [11] 109% | [12] 118% | [13] 96% | [14] 103% | [15] 90.5% | [16] 99.5%

CCCCCCCCCCCCCCCCCC(=O)[O][Sn]([CH2]CCC)([CH2]CCC)[CH2]CCC
active: [1] -74.6% | [2] -91.4% | [3] -89.5% | [4] -88.9% | [5] -54.3% | [6] -84.1% | [7] -100% | [18] -80.9% | [8] -100% | [9] -42.8% | [10] -85.9% | [11] -57.8% | [12] -98% | [13] -92.8% | [14] -85.3% | [15] -81.6% | [16] -86.1% | [17] -91.1%

Oc1ccc(-c2nc3ccccc3s2)cc1CN(Cc1ccccn1)Cc1ccccn1
active: [1] 5.38% | [2] 9.63% | [4] 2.66% | [5] -7.33% | [6] 2.38% | [7] -3.75% | [10] 8.24% | [15] 3.91% | [16] -0.146% | [17] -29.7%
inactive: [3] 10.9% | [18] 16% | [8] 24.2% | [9] 11.8% | [11] 25.3% | [12] 40.5% | [13] 17.7% | [14] 13.5%

COc1ccc([C@H]2c3[nH]c4ccccc4c3C[C@H]3C(=O)N(CCCCCCC(=O)NO)CC(=O)N23)cc1
inactive: [1] 76.9% | [2] 53.2% | [3] 42.9% | [4] 47% | [6] 60% | [7] 83.6% | [18] 22.9% | [8] 24.2% | [11] 45.3% | [12] 22.2% | [13] 69.7% | [14] 34.8% | [15] 38.1% | [16] 27.7% | [17] 22.4%
active: [5] 4.51% | [9] 6.77% | [10] -4%

OCCN(CCO)c1ccc2ccccc2c1
inactive: [1] 103% | [2] 93.6% | [3] 90.6% | [4] 107% | [5] 73.4% | [6] 97.7% | [7] 111% | [18] 106% | [8] 103% | [9] 106% | [10] 102% | [11] 108% | [12] 125% | [13] 96.8% | [14] 98.9% | [15] 96.7% | [16] 110% | [17] 90.7%

CCCCCCCCCCCC1=NC(C)(C)CN1CCO
inactive: [1] 88.2% | [2] 87.7% | [3] 56.4% | [4] 46.2% | [5] 69.2% | [6] 89.9% | [7] 70.4% | [8] 77.8% | [10] 88.9% | [11] 53.7% | [12] 35.4% | [13] 67.2% | [14] 81.4% | [15] 78.9% | [16] 77.9% | [17] 48.4%
active: [18] -57.7%
